In PubChem BioAssay AID1259313 (Sanford-Burnham Center for Chemical Genomics, 2017):
Out of some 340,000 compounds screened, about 8,500 (2.5%) were called active.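 Rule for the calls: active = melting temperature shift of at least 10% of the positive control shift, at one fixed dose; inactive = the rest.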 For the sample, actives were picked, then their nearest neighbours and some compounds at random.

Tested on: Glutamate receptor ionotropic, NMDA 3A (GRIN3A) ligand-binding domain
Assay: NR3A LBD thermal stabilization by compounds – biophysical, differential scanning fluorimetry, uHTS, primary screen (AID 1259313)
Conditions: at 25 µM, hits give high values, 0% = protein alone, 100% = glycine-bound protein

| SMILES | Tm shift relative to glycine control |
| --- | --- |
| CCC(CC)C(=O)Nc1cccc(C(=O)N2CCCC2)c1 | -2.45% (inactive) |
| CC/C(=N\O)C(C)(C)/[N+]([O-])=C/c1ccc(Br)cc1 | 0.62% (inactive) |
| Cc1nc2nc(SCC(=O)c3ccccc3)[nH]c2cc1Br | -9.38% (inactive) |
| CC(=O)[C@@]12O[C@@H]1C[C@H]1[C@@H]3CC[C@H]4C[C@@H](O)CC[C@]4(C)[C@H]3CC[C@@]12C | 0% (inactive) |
| O=C(Nc1ccc(OCC(=O)N2CCOCC2)cc1)c1cc(F)c(F)cc1Cl | -1.28% (inactive) |
| CNC(=O)c1[nH]cnc1C(=O)N[C@@H](CC(C)C)C(=O)OCc1ccccc1 | -3.33% (inactive) |
| O=C(CCN1C(=O)c2ccccc2C1=O)NNC(=O)c1ccc(Cl)cc1Cl | -1.46% (inactive) |
| O=C(Nc1ccc(F)cc1)c1cc2c(s1)CCCC2 | 6.13% (inactive) |
| Fc1c(F)c(C(F)(F)F)c(F)c(F)c1N1CCN(c2ccc3nnc(C(F)(F)F)n3n2)CC1 | 33.4% (active) |
| O=C(Nc1ccc(C(=O)N2CCOCC2)cc1)Nc1cccc(C(F)(F)F)c1 | -5.51% (inactive) |
| CCc1cccc(NC(=O)COC(=O)C2CCN(c3ccc(C(F)(F)F)cn3)CC2)c1 | 12.6% (active) |
| O=C(NC(Cc1ccc(O)cc1)C(=O)O)/C(=C/c1ccccc1)NC(=O)c1ccccc1 (configuration not stated) | -1.28% (inactive) |
| COc1ccc2nc(Nc3nc(-c4ccncc4)cs3)sc2c1 | 23.1% (active) |
| Cc1ccccc1N/C(SCc1ccc(Cl)cc1)=C(/C#N)C(N)=O | -24% (inactive) |
| N#C/C(=C\c1ccccc1)c1n[nH]c(Cn2cncn2)n1 | -0.2% (inactive) |
| CC(C)CN(Cc1c(O)ccc2c(=O)c(-c3ccccc3)coc12)CC(C)C | -7.19% (inactive) |
| COc1cc(NC(=O)c2cccs2)ccc1NC(=O)c1ccccc1Cl | 11.9% (active) |
| O=C1CC(c2c(F)cccc2Cl)C(n2cncn2)C(O)=C1C1NCCc2ccccc21 (configuration not stated) | -0.39% (inactive) |
| O=C(Oc1ccc(F)cc1)N1CCOCC1 | 1.08% (inactive) |

| SMILES | Tm shift relative to glycine control |
| --- | --- |
| Cc1nn(Cc2ccccc2)c2c1C(c1ccccc1)C(C#N)=C(N)O2 (configuration not stated) | 2.39% (inactive) |
| CC(C)Cn1c(N)c(C(=O)NCc2cccs2)c2nc3ccccc3nc21 | 19.1% (active) |
| Cc1ccc(S(=O)(=O)NC2(C(F)(F)F)NC(=O)N(CCc3ccccc3)C2=O)cc1 (configuration not stated) | -0.75% (inactive) |
| COc1cc(C(=O)Nn2c(O)c(C3=c4ccccc4=NC3=O)sc2=S)ccc1O | 11.1% (active) |
| Cc1ccc(-c2cccc([C@H]3[C@@H]4C=CC[C@@H](C)[C@@H]4C(=O)N3Cc3ccccc3)c2)cc1 | 15.4% (active) |
| NC(=O)C1CCN(CC(O)CSc2ccc(F)cc2)CC1 (configuration not stated) | -0.69% (inactive) |
| Nc1c(-c2ccc(F)cc2)cnn1C1CCS(=O)(=O)C1 (configuration not stated) | -1.17% (inactive) |
| O=C(NCc1ccc2c(c1)OCO2)C12CC3CC(CC(C3)C1)C2 | -0.27% (inactive) |
| COCCn1c(C)cc(C(=O)CSc2nnc(C3CC3)n2C2CC2)c1C | -0.08% (inactive) |
| O=C(O)CC(Cc1ccccc1)C(=O)Nc1ccc([N+](=O)[O-])cc1 (configuration not stated) | -4.38% (inactive) |
| CC(N=Cc1nc(-c2ccccc2)oc1O)c1ccccc1 (configuration not stated) | 1.17% (inactive) |
| CCOc1[nH]n(-c2ccc(Cl)cc2)c(=O)c1C=Nc1ccc(O)cc1 | 5.05% (inactive) |
| O=C(CSc1nnc(COc2ccc(Cl)cc2)n1Cc1ccco1)N1CCNC1=O | 14.1% (active) |
| O=C(Nc1ccc2nc3n(c(=O)c2c1)CCCC3)c1ccc(Cl)nc1 | -1.29% (inactive) |
| O=C(NN=CC=Cc1ccccc1)C(O)C(O)C(=O)NN=CC=Cc1ccccc1 (configuration not stated) | 3.13% (inactive) |
| Cc1c(Br)ccc(NC(=O)COc2ccccc2C(N)=O)c1C | -0.92% (inactive) |
| COc1ccc(CCNC(=O)c2ccc(NC(=O)CC3SC(N4CCCCC4)=NC3=O)cc2)cc1OC (configuration not stated) | 0.17% (inactive) |
| CCCC(=O)N(CCN1CCOCC1)c1nc2ccc(OCC)cc2s1 | -6.33% (inactive) |
| COc1ccc(NC(=O)Cn2nnc(C(=O)NCCc3ccc(OC)c(OC)c3)c2N)cc1 | -0.6% (inactive) |

| SMILES | Tm shift relative to glycine control |
| --- | --- |
| CC(C)(Oc1ccc(Cl)cc1)C(=O)OCC(=O)NCCc1ccc(S(N)(=O)=O)cc1 | -1.31% (inactive) |
| N#C/C(=C\N1CCOCC1)S(=O)(=O)c1ccc(Cl)cc1 | -0.42% (inactive) |
| COc1ccc(NC(=O)c2ccccc2CC[N+](=O)[O-])cc1 | 1.34% (inactive) |
| COc1cc(/C=C(\C#N)c2nc3ccccc3[nH]2)ccc1O | 28.5% (active) |
| COC(=O)c1ccc(/C=N/OCC(=O)Nc2cc(F)ccc2F)cc1 | 1.06% (inactive) |
| COc1ccc(CSc2nnnn2-c2ccc(C(=O)O)cc2)cc1 | 3.65% (inactive) |
| COc1cccc(NC(C)=[N+](C)CCNS(=O)(=O)c2ccc(Cl)cc2)c1 | -3.14% (inactive) |
| COc1ccc2c(c1)OC(O)(C(F)(F)C(F)F)CC2=O (configuration not stated) | -0.91% (inactive) |
| CCCC(=O)Nc1cccc(NC(=S)NC(=O)C(C)Oc2ccc(Cl)cc2Cl)c1 (configuration not stated) | 16% (active) |
| COc1ccc(NS(=O)(=O)c2ccc(NC(=S)NC(=O)/C=C/c3ccc(C)cc3)cc2)nn1 | -7.2% (inactive) |
| CC(C)c1ccc(Nc2ncccc2C#N)cc1 | -9.92% (inactive) |
| CCOC(=O)C1=C(CN2CCCCCC2)NC(=O)NC1c1cccc([N+](=O)[O-])c1 (configuration not stated) | 0.15% (inactive) |
| COC(=O)N/N=C/c1cn(CCCOc2ccc(C)cc2)c2ccccc12 | 12.8% (active) |
| Cc1cc(=O)oc2c(C)c(OCC(=O)NCCc3ccc(S(N)(=O)=O)cc3)ccc12 | -1.05% (inactive) |
| O=C(CCC(=O)N/N=C/c1ccc(Br)o1)N/N=C/c1ccc(Br)o1 | -0.2% (inactive) |
| O=C(Nc1ccc2oc(-c3ccc4ccccc4c3)nc2c1)c1cccs1 | 25.9% (active) |
| C/C(Cc1ccccc1)=N\NC(=O)CNC(=O)c1cccc(Br)c1 | -3.32% (inactive) |
| CCCCN(CC)C(=O)C1CCCN(S(=O)(=O)c2cccc3nsnc23)C1 (configuration not stated) | -4.45% (inactive) |
| COc1ccc(CCNC(=O)COC(=O)Cc2cc(OC)c(OC)c(OC)c2)cc1 | -0.75% (inactive) |
